Hit rate of the full screen: of about 5,500 compounds, about 2,000 (36%) were called active. Another 18% or so got no clear call; they are omitted. Rule as the data show it: active = normalized growth mostly below about 0.91 (no sharp cut-off); inconclusive = no clear call, values can overlap the other calls; inactive = mostly above about 0.92. The list shows a part of the results.
Test: chemical genetic growth profiling, strain panel (AID 1159580);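 also: tested at 20 µM; growth read once vehicle control cultures reached saturation at 30 °C; 1 = growth at the plate median or of vehicle wells; lower values mean less growth of the strain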
Details: growth OD

Measured: normalized growth

C[C@@H](CO)NC(=O)C1C=C2c3cccc4[nH]cc(c34)C[C@H]2N(C)C1 (some centres not stated)
inactive: S. cerevisiae deletion strains, locus YJR075W, strain HOC1, hits give low values 1.03 | S. cerevisiae deletion strains, locus YKL009W, strain mrt4, hits give low values 0.976 | S. cerevisiae deletion strains, locus YKL068W, hits give low values 0.993 | S. cerevisiae deletion strains, locus YKL085W, strain MDH1 (second series), hits give low values 0.982 | S. cerevisiae deletion strains, locus YKL085W, strain MDH1, hits give low values 0.982 | S. cerevisiae deletion strains, locus YKL160W, strain elf1, hits give low values 1.04 | S. cerevisiae deletion strains, locus YKL190W, strain CNB1, hits give low values 1.01 | S. cerevisiae deletion strains, locus YKR001C, strain vps1, hits give low values 0.997 | S. cerevisiae deletion strains, locus YKR026C, strain gcn3, hits give low values 1.01 | S. cerevisiae deletion strains, locus YKR091W, strain srl3, hits give low values 1.01 | S. cerevisiae deletion strains, locus YLL001W, strain dnm1, hits give low values 1.04 | S. cerevisiae deletion strains, locus YLL026W, hits give low values 1.03 | S. cerevisiae deletion strains, locus YLL041C, strain sdh2, hits give low values 1.01 | S. cerevisiae deletion strains, locus YLR027C, strain aat2, hits give low values 1.03 | S. cerevisiae deletion strains, locus YLR039C, strain RIC1, hits give low values 1.02 | S. cerevisiae deletion strains, locus YLR058C, strain SHM2, hits give low values 1 | S. cerevisiae deletion strains, locus YLR102C, strain apc9, hits give low values 0.993 | S. cerevisiae deletion strains, locus YLR113W, strain HOG1, hits give low values 1.07 | S. cerevisiae deletion strains, locus YLR221C, strain rsa3, hits give low values 0.97 | S. cerevisiae deletion strains, locus YLR258W, strain gsy2, hits give low values 1.01 | S. cerevisiae deletion strains, locus YLR262C, strain YPT6 (second series), hits give low values 1.04 | S. cerevisiae deletion strains, locus YLR262C, strain YPT6, hits give low values 1.05 | S. cerevisiae deletion strains, locus YLR268W, strain sec22, hits give low values 1.02 | S. cerevisiae deletion strains, locus YLR320W, strain mms22, hits give low values 1 | S. cerevisiae deletion strains, locus YLR330W, strain CHS5, hits give low values 0.994 | S. cerevisiae deletion strains, locus YLR342W, strain FKS1 (second series), hits give low values 0.973 | S. cerevisiae deletion strains, locus YLR342W, strain FKS1, hits give low values 1.03 | S. cerevisiae deletion strains, locus YLR357W, strain rsc2, hits give low values 1 | S. cerevisiae deletion strains, locus YLR370C, strain arc18, hits give low values 1.02 | S. cerevisiae deletion strains, locus YLR371W, strain rom2, hits give low values 0.993 | S. cerevisiae deletion strains, locus YLR384C, strain iki3, hits give low values 0.998 | S. cerevisiae deletion strains, locus YLR418C, strain cdc73, hits give low values 1.02 | S. cerevisiae deletion strains, locus YML016C, strain PPZ1, hits give low values 0.991 | S. cerevisiae deletion strains, locus YML032C, strain rad52, hits give low values 0.981 | S. cerevisiae deletion strains, locus YML120C, strain ndi1, hits give low values 1.04 | S. cerevisiae deletion strains, locus YML124C, strain tub3, hits give low values 0.992 | S. cerevisiae deletion strains, locus YMR058W, strain fet3, hits give low values 1.03 | S. cerevisiae deletion strains, locus YMR078C, strain ctf18, hits give low values 0.985 | S. cerevisiae deletion strains, locus YMR125W, strain sto1, hits give low values 1.01 | S. cerevisiae deletion strains, locus YMR129W, hits give low values 1.01 | S. cerevisiae deletion strains, locus YMR205C, strain PFK2, hits give low values 1.04 | S. cerevisiae deletion strains, locus YMR223W, strain ubp8, hits give low values 0.988 | S. cerevisiae deletion strains, locus YMR231W, strain pep5, hits give low values 1 | S. cerevisiae deletion strains, locus YMR263W, strain SAP30, hits give low values 1.04 | S. cerevisiae deletion strains, locus YMR307W, strain GAS1, hits give low values 0.96 | S. cerevisiae deletion strains, locus YNL067W, strain RPL9B, hits give low values 1.05 | S. cerevisiae deletion strains, locus YNL071W, strain lat1, hits give low values 1 | S. cerevisiae deletion strains, locus YNL128W, strain TEP1, hits give low values 1.03 | S. cerevisiae deletion strains, locus YNL153C, strain GIM3, hits give low values 1.01 | S. cerevisiae deletion strains, locus YNL183C, strain NPR1, hits give low values 0.994 | S. cerevisiae deletion strains, locus YNL209W, strain ssb2, hits give low values 1 | S. cerevisiae deletion strains, locus YNL233W, strain BNI4, hits give low values 1.01 | S. cerevisiae deletion strains, locus YNL248C, strain rpa49, hits give low values 0.991 | S. cerevisiae deletion strains, locus YNL250W, strain rad50, hits give low values 1.01 | S. cerevisiae deletion strains, locus YNL271C, strain bni1, hits give low values 1 | S. cerevisiae deletion strains, locus YNL298W, strain CLA4, hits give low values 0.992 | S. cerevisiae deletion strains, locus YNL307C, strain MCK1, hits give low values 0.985 | S. cerevisiae deletion strains, locus YNL322C, strain KRE1 (second series), hits give low values 1.02 | S. cerevisiae deletion strains, locus YNL322C, strain KRE1, hits give low values 1.01 | S. cerevisiae deletion strains, locus YNR049C, strain mso1, hits give low values 1.01 | S. cerevisiae deletion strains, locus YNR052C, strain pop2, hits give low values 0.984 | S. cerevisiae deletion strains, locus YOL006C, strain TOP1, hits give low values 1.09 | S. cerevisiae deletion strains, locus YOL012C, strain htz1 0.782 | S. cerevisiae deletion strains, locus YOL147C, strain pex11, hits give low values 0.996 | S. cerevisiae deletion strains, locus YOR001W, strain rrp6, hits give low values 1.02 | S. cerevisiae deletion strains, locus YOR061W, strain CKA2, hits give low values 1 | S. cerevisiae deletion strains, locus YOR069W, strain VPS5, hits give low values 0.992 | S. cerevisiae deletion strains, locus YOR070C, strain gyp1, hits give low values 1 | S. cerevisiae deletion strains, locus YOR080W, strain dia2, hits give low values 1.02 | S. cerevisiae deletion strains, locus YOR083W, strain WHI5, hits give low values 1.02 | S. cerevisiae deletion strains, locus YOR106W, strain vam3, hits give low values 1.05 | S. cerevisiae deletion strains, locus YOR136W, strain idh2, hits give low values 0.988 | S. cerevisiae deletion strains, locus YOR144C, strain elg1, hits give low values 0.989 | S. cerevisiae deletion strains, locus YOR184W, strain ser1, hits give low values 1 | S. cerevisiae deletion strains, locus YOR231W, strain MKK1, hits give low values 1.04 | S. cerevisiae deletion strains, locus YOR265W, strain rbl2, hits give low values 1.01 | S. cerevisiae deletion strains, locus YOR270C, strain vph1, hits give low values 1 | S. cerevisiae deletion strains, locus YOR290C, strain snf2, hits give low values 0.969 | S. cerevisiae deletion strains, locus YOR316C, strain cot1, hits give low values 0.988 | S. cerevisiae deletion strains, locus YPL051W, strain arl3, hits give low values 1.01 | S. cerevisiae deletion strains, locus YPL055C, strain LGE1, hits give low values 1.07 | S. cerevisiae deletion strains, locus YPL078C, strain atp4, hits give low values 1.06 | S. cerevisiae deletion strains, locus YPL106C, strain sse1, hits give low values 1.04 | S. cerevisiae deletion strains, locus YPL240C, strain hsp82, hits give low values 1.01 | S. cerevisiae deletion strains, locus YPL241C, strain CIN2, hits give low values 1 | S. cerevisiae deletion strains, locus YPL256C, strain CLN2, hits give low values 1.04 | S. cerevisiae deletion strains, locus YPR119W, strain clb2, hits give low values 1 | S. cerevisiae deletion strains, locus YPR141C, strain kar3, hits give low values 0.993 | S. cerevisiae deletion strains, locus YPR163C, strain tif3, hits give low values 0.994 | S. cerevisiae deletion strains, locus YPR167C, strain met16, hits give low values 0.995 | S. cerevisiae deletion strains, strain wtn01, hits give low values 0.999 | S. cerevisiae strains, strain wild type, hits give low values 1.03
